In ChEMBL document CHEMBL1961873, “Compounds: GSK PKIS; Assays: Nanosyn kinase panel” (2012):

Key:
[1] = molecular target: Ribosomal protein S6 kinase alpha-6 (Homo sapiens) (UniProt Q9UK32); settings: at 1 µM;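 further: each value is a mean inhibition of RSK4 from a GSK PKIS panel screen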
[2] = molecular target: T1, Serine/threonine-protein kinase Sgk1 (Homo sapiens) (UniProt O00141); settings: at 0.1 µM
T1 sequence (whole entry): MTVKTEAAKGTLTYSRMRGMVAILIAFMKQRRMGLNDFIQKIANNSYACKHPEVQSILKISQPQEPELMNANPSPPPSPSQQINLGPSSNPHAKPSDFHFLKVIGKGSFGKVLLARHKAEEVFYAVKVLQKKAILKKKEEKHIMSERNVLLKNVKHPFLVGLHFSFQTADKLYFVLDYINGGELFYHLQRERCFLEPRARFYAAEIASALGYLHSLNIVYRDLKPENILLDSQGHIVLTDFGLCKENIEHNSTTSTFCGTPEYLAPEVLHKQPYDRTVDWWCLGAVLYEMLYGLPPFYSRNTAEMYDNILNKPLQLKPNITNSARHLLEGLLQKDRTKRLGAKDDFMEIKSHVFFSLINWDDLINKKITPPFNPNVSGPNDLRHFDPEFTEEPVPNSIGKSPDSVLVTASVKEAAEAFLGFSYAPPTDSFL

[3] = molecular target: T1, Serine/threonine-protein kinase Sgk1 (Homo sapiens); settings: at 1 µM
[4] = molecular target: T2, Serine/threonine-protein kinase Sgk2 (Homo sapiens) (UniProt Q9HBY8); settings: at 0.1 µM
T2 sequence (whole entry): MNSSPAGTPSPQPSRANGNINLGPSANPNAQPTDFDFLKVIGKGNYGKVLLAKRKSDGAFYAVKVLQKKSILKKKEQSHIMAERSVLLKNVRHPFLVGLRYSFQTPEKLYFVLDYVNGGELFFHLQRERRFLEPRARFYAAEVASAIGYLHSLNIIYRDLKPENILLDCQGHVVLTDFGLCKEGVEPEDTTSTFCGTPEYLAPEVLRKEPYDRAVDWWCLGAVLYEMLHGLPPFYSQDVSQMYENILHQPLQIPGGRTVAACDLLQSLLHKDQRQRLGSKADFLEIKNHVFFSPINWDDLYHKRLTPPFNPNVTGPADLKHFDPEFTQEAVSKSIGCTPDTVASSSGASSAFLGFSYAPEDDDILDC

[5] = molecular target: T2, Serine/threonine-protein kinase Sgk2 (Homo sapiens); settings: at 1 µM
[6] = molecular target: T3, Serine/threonine-protein kinase Sgk3 (Homo sapiens) (UniProt Q96BR1); settings: at 0.1 µM
T3 sequence (whole entry): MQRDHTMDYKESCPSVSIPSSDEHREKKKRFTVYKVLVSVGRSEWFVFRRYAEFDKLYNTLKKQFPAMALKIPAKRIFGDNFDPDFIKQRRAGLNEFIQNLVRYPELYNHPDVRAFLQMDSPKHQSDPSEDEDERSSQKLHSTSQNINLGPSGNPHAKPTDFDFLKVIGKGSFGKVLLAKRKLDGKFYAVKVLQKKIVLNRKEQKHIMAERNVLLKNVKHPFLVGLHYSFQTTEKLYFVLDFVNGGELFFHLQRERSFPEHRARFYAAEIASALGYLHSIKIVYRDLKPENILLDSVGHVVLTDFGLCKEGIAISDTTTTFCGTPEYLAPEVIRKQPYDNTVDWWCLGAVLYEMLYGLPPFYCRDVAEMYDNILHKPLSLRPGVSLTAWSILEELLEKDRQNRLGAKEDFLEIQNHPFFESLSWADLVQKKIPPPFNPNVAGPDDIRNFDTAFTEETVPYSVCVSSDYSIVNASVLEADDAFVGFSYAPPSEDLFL

[7] = molecular target: T3, Serine/threonine-protein kinase Sgk3 (Homo sapiens); settings: at 1 µM
[8] = molecular target: 5'-AMP-activated protein kinase catalytic subunit alpha-1 (Homo sapiens) (UniProt Q13131); settings: at 0.1 µM
Chain of 5'-AMP-activated protein kinase catalytic subunit alpha-1 (Homo sapiens) (Q13131 whole entry, looked up): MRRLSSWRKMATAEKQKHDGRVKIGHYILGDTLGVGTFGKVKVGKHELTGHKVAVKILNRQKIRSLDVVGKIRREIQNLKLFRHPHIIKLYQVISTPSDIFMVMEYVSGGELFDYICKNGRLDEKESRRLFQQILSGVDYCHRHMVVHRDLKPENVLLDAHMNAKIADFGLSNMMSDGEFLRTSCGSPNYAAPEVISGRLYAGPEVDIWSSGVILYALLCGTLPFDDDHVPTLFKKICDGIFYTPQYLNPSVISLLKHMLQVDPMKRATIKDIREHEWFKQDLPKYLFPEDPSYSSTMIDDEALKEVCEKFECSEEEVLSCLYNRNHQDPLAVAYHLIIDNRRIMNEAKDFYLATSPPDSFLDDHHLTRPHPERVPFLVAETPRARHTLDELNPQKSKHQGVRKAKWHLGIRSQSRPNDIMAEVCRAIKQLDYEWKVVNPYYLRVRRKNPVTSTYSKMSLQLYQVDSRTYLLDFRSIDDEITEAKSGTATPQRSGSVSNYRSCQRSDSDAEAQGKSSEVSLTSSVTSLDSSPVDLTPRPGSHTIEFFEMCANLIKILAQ

[9] = molecular target: 5'-AMP-activated protein kinase catalytic subunit alpha-1 (Homo sapiens) (UniProt Q13131); settings: at 1 µM
[10] = molecular target: 5'-AMP-activated protein kinase catalytic subunit alpha-2 (Homo sapiens) (UniProt P54646); settings: at 0.1 µM
Chain of 5'-AMP-activated protein kinase catalytic subunit alpha-2 (Homo sapiens) (P54646 whole entry, looked up): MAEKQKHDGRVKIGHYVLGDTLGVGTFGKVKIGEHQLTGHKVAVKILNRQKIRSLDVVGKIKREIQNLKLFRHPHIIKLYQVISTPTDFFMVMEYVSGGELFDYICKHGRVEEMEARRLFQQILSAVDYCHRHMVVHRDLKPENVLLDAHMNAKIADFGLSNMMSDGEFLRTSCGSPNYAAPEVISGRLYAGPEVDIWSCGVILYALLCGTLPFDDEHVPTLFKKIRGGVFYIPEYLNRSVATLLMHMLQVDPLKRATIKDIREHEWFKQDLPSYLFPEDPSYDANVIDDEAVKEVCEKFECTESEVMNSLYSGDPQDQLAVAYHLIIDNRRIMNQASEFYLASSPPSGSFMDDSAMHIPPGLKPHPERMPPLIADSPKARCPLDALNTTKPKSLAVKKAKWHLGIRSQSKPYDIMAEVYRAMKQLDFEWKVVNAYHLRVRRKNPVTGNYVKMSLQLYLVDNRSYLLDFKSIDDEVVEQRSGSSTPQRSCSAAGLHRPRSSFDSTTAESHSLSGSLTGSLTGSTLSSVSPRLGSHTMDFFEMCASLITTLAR

[11] = molecular target: 5'-AMP-activated protein kinase catalytic subunit alpha-2 (Homo sapiens) (UniProt P54646); settings: at 1 µM
[12] = molecular target: T4, NUAK family SNF1-like kinase 1 (Homo sapiens) (UniProt O60285); settings: at 0.1 µM
T4 sequence (whole entry): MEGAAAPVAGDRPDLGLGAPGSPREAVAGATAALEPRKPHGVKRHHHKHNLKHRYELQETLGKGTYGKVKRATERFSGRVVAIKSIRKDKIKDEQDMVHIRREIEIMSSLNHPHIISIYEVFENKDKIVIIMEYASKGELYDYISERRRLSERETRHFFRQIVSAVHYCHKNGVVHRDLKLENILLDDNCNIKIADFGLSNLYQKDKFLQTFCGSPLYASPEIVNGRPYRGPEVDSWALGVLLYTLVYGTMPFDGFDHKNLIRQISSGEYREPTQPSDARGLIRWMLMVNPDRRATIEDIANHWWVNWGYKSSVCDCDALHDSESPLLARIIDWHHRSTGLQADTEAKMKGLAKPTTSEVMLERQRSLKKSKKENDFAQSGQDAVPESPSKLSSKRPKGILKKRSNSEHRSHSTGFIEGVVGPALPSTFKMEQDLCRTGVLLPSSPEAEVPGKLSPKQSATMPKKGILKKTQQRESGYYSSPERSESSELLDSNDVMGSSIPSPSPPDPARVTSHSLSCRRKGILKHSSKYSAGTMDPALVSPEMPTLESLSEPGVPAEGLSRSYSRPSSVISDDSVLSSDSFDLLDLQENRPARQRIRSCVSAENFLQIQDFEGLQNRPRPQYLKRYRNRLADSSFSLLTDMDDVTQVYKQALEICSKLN

[13] = molecular target: T4, NUAK family SNF1-like kinase 1 (Homo sapiens); settings: at 1 µM
[14] = molecular target: T5, Serine/threonine-protein kinase BRSK1 (Homo sapiens) (UniProt Q8TDC3); settings: at 0.1 µM
T5 sequence (whole entry): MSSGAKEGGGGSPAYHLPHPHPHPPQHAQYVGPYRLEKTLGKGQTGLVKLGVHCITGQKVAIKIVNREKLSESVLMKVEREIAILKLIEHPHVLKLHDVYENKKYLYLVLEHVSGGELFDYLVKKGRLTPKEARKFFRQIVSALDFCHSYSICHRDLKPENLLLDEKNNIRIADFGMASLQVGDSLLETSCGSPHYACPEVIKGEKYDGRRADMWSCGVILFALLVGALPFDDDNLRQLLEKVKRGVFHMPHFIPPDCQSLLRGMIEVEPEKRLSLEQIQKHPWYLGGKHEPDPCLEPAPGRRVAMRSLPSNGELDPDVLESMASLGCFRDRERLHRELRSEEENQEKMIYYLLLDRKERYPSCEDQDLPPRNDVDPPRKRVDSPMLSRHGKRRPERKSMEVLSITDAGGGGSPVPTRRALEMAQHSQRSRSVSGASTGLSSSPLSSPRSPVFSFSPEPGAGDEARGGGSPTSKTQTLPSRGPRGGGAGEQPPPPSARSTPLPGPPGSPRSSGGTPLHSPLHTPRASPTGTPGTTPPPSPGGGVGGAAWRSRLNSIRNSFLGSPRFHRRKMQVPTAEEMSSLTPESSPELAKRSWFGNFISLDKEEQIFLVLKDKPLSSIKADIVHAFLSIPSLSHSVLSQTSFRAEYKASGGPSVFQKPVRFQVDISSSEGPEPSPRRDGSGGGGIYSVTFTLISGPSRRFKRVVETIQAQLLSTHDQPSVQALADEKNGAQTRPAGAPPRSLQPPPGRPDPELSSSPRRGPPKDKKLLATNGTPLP

[15] = molecular target: T5, Serine/threonine-protein kinase BRSK1 (Homo sapiens); settings: at 1 µM
[16] = molecular target: T6, Serine/threonine-protein kinase BRSK2 (Homo sapiens) (UniProt Q8IWQ3); settings: at 0.1 µM
T6 sequence (whole entry): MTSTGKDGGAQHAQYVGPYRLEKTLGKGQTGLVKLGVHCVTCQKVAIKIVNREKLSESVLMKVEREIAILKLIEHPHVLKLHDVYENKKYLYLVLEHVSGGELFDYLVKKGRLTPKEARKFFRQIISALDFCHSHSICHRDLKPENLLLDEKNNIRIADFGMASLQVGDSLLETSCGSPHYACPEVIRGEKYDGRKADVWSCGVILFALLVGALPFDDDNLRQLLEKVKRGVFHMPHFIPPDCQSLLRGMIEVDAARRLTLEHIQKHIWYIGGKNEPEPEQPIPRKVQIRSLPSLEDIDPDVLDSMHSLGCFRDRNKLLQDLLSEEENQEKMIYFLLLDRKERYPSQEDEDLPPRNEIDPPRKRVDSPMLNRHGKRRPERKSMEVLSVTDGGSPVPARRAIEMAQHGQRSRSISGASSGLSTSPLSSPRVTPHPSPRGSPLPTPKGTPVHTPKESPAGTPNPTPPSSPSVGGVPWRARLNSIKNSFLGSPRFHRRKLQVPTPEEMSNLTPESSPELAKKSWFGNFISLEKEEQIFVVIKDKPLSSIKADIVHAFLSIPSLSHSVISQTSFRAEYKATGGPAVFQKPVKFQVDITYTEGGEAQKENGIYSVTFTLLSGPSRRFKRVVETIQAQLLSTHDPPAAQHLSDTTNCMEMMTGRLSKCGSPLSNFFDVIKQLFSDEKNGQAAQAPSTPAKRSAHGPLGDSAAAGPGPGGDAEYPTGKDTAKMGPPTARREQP

[17] = molecular target: T6, Serine/threonine-protein kinase BRSK2 (Homo sapiens); settings: at 1 µM
[18] = molecular target: Calcium/calmodulin-dependent protein kinase type 1D (Homo sapiens) (UniProt Q8IU85); settings: at 0.1 µM
Chain of Calcium/calmodulin-dependent protein kinase type 1D (Homo sapiens) (Q8IU85 whole entry, looked up): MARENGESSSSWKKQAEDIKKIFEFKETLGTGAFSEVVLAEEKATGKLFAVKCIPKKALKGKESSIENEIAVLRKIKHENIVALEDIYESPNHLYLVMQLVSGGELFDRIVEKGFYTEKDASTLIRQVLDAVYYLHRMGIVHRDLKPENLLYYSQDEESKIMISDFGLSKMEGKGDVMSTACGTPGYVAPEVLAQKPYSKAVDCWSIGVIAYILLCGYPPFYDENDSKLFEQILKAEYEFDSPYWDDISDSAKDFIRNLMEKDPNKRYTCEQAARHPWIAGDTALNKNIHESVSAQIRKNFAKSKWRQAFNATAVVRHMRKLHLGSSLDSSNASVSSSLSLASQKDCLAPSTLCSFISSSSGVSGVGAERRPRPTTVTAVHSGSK

[19] = molecular target: Calcium/calmodulin-dependent protein kinase type 1D (Homo sapiens) (UniProt Q8IU85); settings: at 1 µM
[20] = molecular target: Calcium/calmodulin-dependent protein kinase type II subunit alpha (Homo sapiens) (UniProt Q9UQM7); settings: at 0.1 µM;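 further: reported values are averages (mean inhibition of CAMK2A)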
Chain of Calcium/calmodulin-dependent protein kinase type II subunit alpha (Homo sapiens) (Q9UQM7 whole entry): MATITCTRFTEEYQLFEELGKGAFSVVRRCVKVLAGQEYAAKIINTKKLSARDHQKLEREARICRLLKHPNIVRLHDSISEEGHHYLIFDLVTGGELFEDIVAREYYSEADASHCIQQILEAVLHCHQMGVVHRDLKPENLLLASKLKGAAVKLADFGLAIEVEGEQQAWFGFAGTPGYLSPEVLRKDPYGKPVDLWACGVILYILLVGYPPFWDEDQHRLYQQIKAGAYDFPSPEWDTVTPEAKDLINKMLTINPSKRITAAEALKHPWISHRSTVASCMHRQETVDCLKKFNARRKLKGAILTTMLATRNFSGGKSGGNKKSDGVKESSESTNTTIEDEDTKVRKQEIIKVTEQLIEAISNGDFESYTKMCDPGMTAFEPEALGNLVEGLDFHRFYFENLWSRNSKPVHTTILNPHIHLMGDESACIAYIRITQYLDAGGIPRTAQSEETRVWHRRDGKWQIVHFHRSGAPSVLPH

Chain of Ribosomal protein S6 kinase alpha-6 (Homo sapiens) (Q9UK32 whole entry): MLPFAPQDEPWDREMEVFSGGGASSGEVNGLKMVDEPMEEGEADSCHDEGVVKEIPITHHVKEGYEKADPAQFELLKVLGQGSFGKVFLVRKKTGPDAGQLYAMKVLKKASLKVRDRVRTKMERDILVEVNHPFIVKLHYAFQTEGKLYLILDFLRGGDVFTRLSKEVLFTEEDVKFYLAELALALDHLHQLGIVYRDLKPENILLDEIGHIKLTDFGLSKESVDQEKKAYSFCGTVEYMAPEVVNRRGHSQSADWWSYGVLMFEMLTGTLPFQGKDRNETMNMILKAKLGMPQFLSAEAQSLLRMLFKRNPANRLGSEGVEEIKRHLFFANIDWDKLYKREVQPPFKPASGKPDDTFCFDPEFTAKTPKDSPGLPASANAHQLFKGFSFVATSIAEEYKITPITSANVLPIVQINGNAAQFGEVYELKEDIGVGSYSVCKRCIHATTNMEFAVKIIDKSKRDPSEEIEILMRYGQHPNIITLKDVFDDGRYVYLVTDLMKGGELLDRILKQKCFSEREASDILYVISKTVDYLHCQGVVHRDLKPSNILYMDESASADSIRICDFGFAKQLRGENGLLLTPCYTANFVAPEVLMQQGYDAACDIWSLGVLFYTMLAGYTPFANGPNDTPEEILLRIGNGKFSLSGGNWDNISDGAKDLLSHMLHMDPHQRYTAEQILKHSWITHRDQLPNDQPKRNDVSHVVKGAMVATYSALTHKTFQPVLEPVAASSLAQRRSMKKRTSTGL

Compound	inhibition [1]	inhibition [2]	inhibition [3]	inhibition [4]	inhibition [5]	inhibition [6]	inhibition [7]	inhibition [8]	inhibition [9]	inhibition [10]	inhibition [11]	inhibition [12]	inhibition [13]	inhibition [14]	inhibition [15]	inhibition [16]	inhibition [17]	inhibition [18]	inhibition [19]	inhibition [20]
Fc1ccc(-c2nn3ccccc3c2-c2ccncc2)cc1	2.09%	0.19%	3.23%	3.79%	3.17%	3.25%	5.79%	1.13%	-0.08%	1.39%	2.49%	-0.02%	1.09%	0.59%	1.1%	1.69%	0.78%	0.87%	1.9%	3.85%
NS(=O)(=O)c1ccc(Nc2ncc(-c3ccccc3)o2)cc1	4.32%	2.77%	13%	2.15%	10.4%	1.86%	2.86%	4.14%	11.5%	1.03%	9.24%	10.7%	37.2%	1.52%	15.3%	2.58%	17%	0.42%	0.85%	4.27%
COc1cc(Nc2nccc(Nc3ccc4c(C)n[nH]c4c3)n2)cc(OC)c1OC	2.74%	3.49%	5.3%	-0.28%	-0.14%	2.13%	1.07%	1.6%	1.71%	2.15%	5.95%	10.4%	35.5%	3.57%	3.29%	2.02%	1.97%	3.39%	6.21%	4.54%
c1cc(-c2cnn3nc(N4CCOCC4)ccc23)nc(NC2CC2)n1	10.5%	2.27%	3.4%	9.24%	9.02%	4.38%	2.23%	4.11%	6.88%	-0.07%	7.62%	5.42%	25.6%	2.4%	6.62%	3.67%	7.84%	1.69%	2.68%	4.7%
NC(=O)c1sc(-n2cnc3ccc(C(F)(F)F)cc32)cc1OCc1ccccc1Br	2.19%	3.07%	4.04%	-0.91%	3.21%	3.83%	4.65%	2.58%	4.41%	3.14%	3.78%	-0.18%	3.82%	0.06%	1.03%	2.41%	4.25%	-0.93%	0.69%	1.87%
CCN(CC)S(=O)(=O)c1ccc(OC)c(Nc2ncc(-c3ccccc3)o2)c1	2.89%	-0.03%	3.29%	0.96%	1.93%	4.69%	0.56%	1.56%	3.48%	-5.76%	0.95%	5.96%	3.38%	-0.07%	0.94%	3.36%	6.08%	0.13%	-0.06%	3.02%
